# Sampled rows, rich in hits. Any-hit rate of the full collection: about 2.4%.
# Tb PFK block = inhibitors of T. brucei phosphofructokinase. T. brucei PFK, ADP-Glo luminescence. O15648. Potency, µM (highest dose often 57.5 µM), without a hit: at the highest dose activity, negative = inhibition, hits mostly inhibitors. 330,000 compounds, 0.17% hits;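 also: 0% = uninhibited 1x PFK enzyme wells and -100% = no-enzyme wells; nearly all actives have a fitted effect of over 60% in size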
#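 Luminescent ADP detection (ADP-Glo, two-step: ATP depletion then ADP-to-ATP conversion for luciferase) reported PFK activity after 45 min room-temperature reaction of 1.25 nM enzyme with 0.5 mM F6P and 0.1 mM ATP at pH 8.0.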
# ELG1 repair inh = ELG1-dependent DNA repair inhibition. Potency, µM (highest dose often 46.1 µM), for inactives: at the top dose activity change, negative = inhibition, hits mostly inhibitors. HEK293T ELG1-luciferase reporter, luminescence, 16 h; DNA damage induced by 5-fluorouridine. 330,000 compounds, 2.3% hits; also: % is scaled to controls: 0 for no effect and ±100 for the full control effect; nearly all actives have a fitted effect of over 55% in size
#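 In this reporter screen, reduction of luminescence relative to DMSO vehicle indicated activity. Compounds and 5-fluorouridine were added together to 2,000 cells per well, incubated for 16 hr at 37 °C, then developed with ONE-Glo.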
# PKM2 act = increases activity of human pyruvate kinase M2. Potency, µM (highest dose often 57.5 µM), for inactives: top-dose activation, usual class: activators. P14618. 260,000 compounds, 0.34% hits. purified PKM2, Kinase-Glo ATP luminescence, activation; response scale: 0% is enzyme alone, no compound; also: % is scaled to controls: 0 for no effect and ±100 for the full control effect; nearly all actives have a fitted effect of over 55% in size
#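 Kinase-Glo luminescence reports ATP generated from ADP (0.1 mM) and PEP (0.5 mM) by purified hPK-M2 after 1 h at room temperature, pH 7.2 imidazole buffer; intermediate enzyme activity allows detecting inhibitors and activators.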
# Tb PGK inh = inhibitors of T. brucei phosphoglycerate kinase. P07378. PGK/GAPDH coupled, Kinase-Glo luminescence, 60 min. Potency, µM (series often up to 57.5 µM), inactives show top-dose activity change, negative = inhibition, hits mostly inhibitors. 380,000 compounds, 0.043% hits; also: % is scaled to controls: 0 for no effect and ±100 for the full control effect; nearly all actives have a fitted effect of over 60% in size
#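 Recombinant glycosomal PGK reaction used 1,3-bisphosphoglycerate generated in-well by GAPDH (100nM final) in 100mM TEA pH 7.6, 5mM MgCl2, 0.01% Tween-20. After 60 minutes at room temperature, ATP was read by Kinase-Glo Plus luminescence end-point.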
# Rango-impB inh = prevents formation of the Rango-importin beta complex | Q14974 | Rango CFP/YFP FRET sensor + importin beta, 45 min | Potency, µM (highest dose often 92.2 µM), without a hit: at the highest dose inhibition of complex formation | 340,000 compounds, 0.031% hits | AID 540263; calls by dose curve;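 also: 0% = DMSO wells and 100% = buffer wells lacking importin beta; nearly all actives have a fitted effect of over 15% in size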
#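 FRET biosensor Rango (snurportin 1 IBB between N-terminal EYFP and C-terminal Cerulean), 50 nM in PBS/1 mM DTT/0.02% Tween-20/0.1% BSA, preincubated 5 min RT with compound; 0.125 microM importin beta added, 45 min RT, CFP/YFP FRET ratio read.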
# Rango release inh = prevents RanGTP from dissociating the Rango-importin beta complex; 340,000 compounds, 0.071% hits; AID 540253; Potency, µM (titrated, usually from 46.1 µM), for the others: at the highest dose activity change, negative = inhibition; O95149+P62826; Biochemical FRET Rango-importin beta, RanGTP-induced dissociation; calls by dose curve; also: % of control where 0% means no effect; nearly all actives have a fitted effect of over 45% in size
#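 Compounds preincubate 5 min with complex of recombinant Rango and importin beta in PBS with 1 mM DTT. Ran (0.6 uM) loaded with 2 mM GTP plus 0.2 uM RCC1 starts dissociation; FRET is recorded 45 min later.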
# Starred values were filed as active, the others as inactive; i = inactive; u = inconclusive; x = not tested or not shown. Unless noted, calls follow the shape of the dose curve; as a rule, active = well fitted curve in the direction sought with a large enough effect; inconclusive = small, poorly fitted or top-dose-only effect, or another doubt; inactive = no such curve, though single readings can be large; an effect the other way counts as inactive or inconclusive. Potency is read from the fitted curve at half-maximal effect.
SMILES,Tb PFK block,ELG1 repair inh,PKM2 act,Tb PGK inh,Rango-impB inh,Rango release inh
O=C(C1CCC(CNc2nc(=S)[nH]c3ccccc23)CC1)N1CCN(c2ccc(F)cc2)CC1 (stereo not given),-6%,23µM*,1%,3%,0%,4%
COc1ccc(C(O)Cn2cc([N+](=O)[O-])nc2C)cc1 (stereo not given),-9%,6%,-12%,i,-3%,-27%
CN(CC(=O)Nc1ccc(F)c(F)c1F)C(=O)C1CCCO1 (stereo not given),0%,-2%,x,-1%,5%,1%
CC1CCN(c2c(NCC3CCC(C(=O)NCCCc4ccccc4)CC3)c(=O)c2=O)CC1 (stereo not given),-3%,10µM*,-5%,i,-2%,1%
Cc1cccc(S(=O)(=O)NC2CCCCCCC2)c1,-2%,u,x,-8%,6%,-25%
CCN(CC(=O)Nc1ccc(NC(C)=O)cc1)C(=O)CCCc1c[nH]c2ccccc12,0%,11%,x,1%,-3%,1%
CCCc1cc(-c2ccc(O)c(OCC)c2)c(C#N)c(N)n1,3%,u,3%,-8%,-5%,-11%
COc1ccc(-c2cn(Cc3ccc4ccccc4c3)nn2)cc1,-4%,u,2%,-1%,0%,-2%
CCOC(=O)c1ccc(NC(=S)NNC(=O)c2cc(-c3cccnc3)nc3ccccc23)cc1,-9%,15µM*,7%,-5%,2%,9%
COc1ccc2[nH]c(=O)c(CN(Cc3ccccc3OC)Cc3nnnn3CC3CCCO3)cc2c1 (stereo not given),-2%,16µM*,-7%,x,5%,17%
O=C(CSc1ccc(F)cc1)N1CCC(c2nc3ccccc3s2)CC1,1%,u,20µM*,i,-5%,-15%
Cc1c(OCC(=O)N2CCC(C(=O)NCCCC(=O)O)CC2)ccc2c1oc(=O)c1ccccc12,9%,u,x,-7%,u,14%
CCOC(=O)N1CCc2c(sc3c2C(=O)NC(c2cc(OC)c(OC)c(OC)c2)N3)C1 (stereo not given),x,x,x,i,x,x
Cc1cccc(CCNC(=O)C2CCCN(c3ncnc4c3nc3n4CCCCC3)C2)c1 (stereo not given),-2%,u,x,-6%,-3%,0%
O=C(NCC1CCCN1S(=O)(=O)c1cccs1)c1ccc([N+](=O)[O-])cc1 (stereo not given),0%,u,x,-2%,-2%,-1%
Cc1nn(C)c(C)c1NC(=O)CCCSc1nc(-c2ccco2)cc(C(F)(F)F)n1,1%,26µM*,-2%,-8%,-2%,9%
Cc1cc(=O)[nH]c2nnc(-c3ccc(Cl)cc3)n12,1%,u,x,i,0%,1%
O=C(CSc1nnc(-c2cccs2)n1Cc1ccco1)Nc1ccc2c(c1)OCO2,-7%,15µM*,14%,-2%,-2%,-10%
COc1ccc2sc(N(Cc3cccnc3)C(=O)c3ccc4c(c3)OCCO4)nc2c1,x,x,x,10%,x,x
CCc1nc(SCC(=O)Nc2ccc(OC)cc2[N+](=O)[O-])n[nH]1,-4%,-11%,25µM*,-8%,-4%,7%
O=C(O)CNc1nc(-c2ccccc2)nc2c1oc1ccccc12,1%,3%,-8%,-4%,-1%,-17%
CC[C@H](CO)Nc1nc(Nc2cccc(Cl)c2)c2ncn(C(C)C)c2n1,5%,7.3µM*,-15%,2%,-2%,1%
COc1ccc(CNC(=O)c2ccc3ccccc3n2)cc1OC,1%,16µM*,x,-7%,0%,-19%
CCCS(=O)(=O)c1nc(S(=O)(=O)c2ccc(C)cc2)c(NCCCN2CCCC2=O)s1,1%,1%,x,-1%,0%,-5%
COc1ccc(-c2csc(Nc3ccc(S(N)(=O)=O)cc3)n2)cc1,-5%,16µM*,7%,1%,u,u
SMILES,Tb PFK block,ELG1 repair inh,PKM2 act,Tb PGK inh,Rango-impB inh,Rango release inh
CCOc1ccccc1NC(=O)CCSc1nc2n[nH]c(C)c2c(=N)n1-c1ccccc1Cl,-8%,3.2µM*,1%,-2%,1%,-18%
COc1cc2c(cc1OC)C(COc1ccc([N+](=O)[O-])cc1)N(C(C)=O)CC2 (stereo not given),-9%,8.2µM*,x,-9%,-1%,-12%
Cc1ccnc(N/N=C/c2ccccc2)n1,-3%,u,-36%,-16%,-3%,23%
CC1CCCN(c2ccc(C(=O)Nc3cccnc3)cc2[N+](=O)[O-])C1 (stereo not given),-1%,15µM*,1%,-5%,-2%,-12%
O=C(NCc1ccccc1)c1ccc2c(=O)n(CC3CCCO3)c(=S)[nH]c2c1 (stereo not given),2%,-23%,0%,3%,0%,2%
COc1ccc(NC(=O)CN2CCN(c3ccccc3)CC2)cc1,6%,5%,-14%,9%,-4%,10%
NS(=O)(=O)c1ccc(NC(=O)c2cc(-c3cc(Cl)ccc3O)n[nH]2)cc1,-16%,5.2µM*,x,-12%,-4%,16%
CC(OC(=O)c1cc(-c2cccnc2)nc2ccccc12)C(=O)Nc1ccc2ccccc2c1 (stereo not given),-6%,18µM*,-1%,-9%,2%,10%
CC1CCCN(CC(=O)Nc2ccc(S(=O)(=O)N3C(C)CCCC3C)cc2)C1 (stereo not given),x,x,x,i,x,x
Cn1nc(-c2ccc(OCC(=O)Nc3ccccc3)cc2)c2ccccc2c1=O,2%,u,5%,-3%,0%,4%
Cc1cccc2cc(CN(CCCO)C(=O)Nc3ccccc3Cl)c(=O)[nH]c12,14%,u,8%,5%,6%,10%
CC(C)OC(=O)/C(=C\c1ccc2c(c1)c1ccccc1n2C)NC(=O)c1ccccc1,4%,u,-4%,-3%,-3%,-7%
Cc1cn2c(=O)cc(COC(=O)c3ccc(NC(=O)c4ccccc4C)cc3)nc2s1,x,x,x,-5%,x,x
O/N=C1\CCCc2c1nc(-c1ccccc1F)n2O,-2%,27%,-4%,1%,2%,36%
COc1cccc(/C=N/NC(=O)c2cc3c(OC)ccc(OC)c3[nH]2)c1O,-1%,3.7µM*,x,-5%,3%,-5%
Fc1ccc(C2=NN(c3ccccc3)C(c3ccco3)C2)cc1 (stereo not given),0%,0%,-2%,0%,u,-19%
CCOC(=O)c1ccc(NC(=O)COc2ccccc2CNCCc2ccccc2)cc1,-4%,26µM*,-4%,0%,1%,23%
COc1ccc(OCCn2c(NC(=O)c3ccco3)nc3ccccc32)cc1,-2%,13µM*,1%,-12%,-3%,-5%

# Bioassay records (PubChem BioAssay)
